Only some compounds are listed: those with a hit (about 32% of all), similar ones and a draw of the others.
CYP2C9 inhib: blocks human cytochrome P450 2C9 | CYP2C9 Supersomes, luciferin-H conversion, luminescence | inhibition, % at 5 µM | actives 20% (n = 96,000) | AID 777;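 active = blocking of liver enzyme CYP2C9 beyond about 50% at 5 µM, limit read from the data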
Target sequence (P11712 whole entry, looked up): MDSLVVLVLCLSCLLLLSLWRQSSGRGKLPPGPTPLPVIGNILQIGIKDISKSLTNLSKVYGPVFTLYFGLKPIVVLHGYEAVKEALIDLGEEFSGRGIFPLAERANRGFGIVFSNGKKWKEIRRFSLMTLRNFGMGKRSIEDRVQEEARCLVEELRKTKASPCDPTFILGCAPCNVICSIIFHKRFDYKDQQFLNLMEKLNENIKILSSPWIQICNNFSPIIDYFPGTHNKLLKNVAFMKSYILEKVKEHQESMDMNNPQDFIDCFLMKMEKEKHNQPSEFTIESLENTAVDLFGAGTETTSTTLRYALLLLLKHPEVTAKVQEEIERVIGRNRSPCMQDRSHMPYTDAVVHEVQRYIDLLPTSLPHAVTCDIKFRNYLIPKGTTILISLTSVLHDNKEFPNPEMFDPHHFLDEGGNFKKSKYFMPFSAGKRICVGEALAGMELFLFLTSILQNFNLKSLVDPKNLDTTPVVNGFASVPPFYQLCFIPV
PostGolgi yeast: growth inhibition of a yeast mutant, post-Golgi transport screen. post-Golgi transport phenotypic cell assay. inhibition, % at 10 µM. actives 0.9% (n = 98,000). AID 739;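 note: yeast cells grown in 1536-well plates; yeast grown about 18 h at 30C before absorbance read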
CYP2C19 activ: cytochrome P450 2C19 (human) activation; activation factor at 5 µM; P33261; AID 1025; recombinant CYP2C19, luciferin-H EGE luminescence; active compounds read high; 0 = fully inhibited enzyme, 1 = untreated enzyme; 96,000 tested, under 10 active;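 active = activation factor of at least 2 at 5 µM in the primary screen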;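 note: 0 = wells with 2.5 mM tranylcypromine and 1 = vehicle-only wells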
CYP2C9 act: CYP2C9 (human) activation. actives 1.4% (n = 96,000). activation factor at 5 µM. P11712. AID 1024. recombinant CYP2C9, luciferin-H conversion, luminescence; active compounds read high; factor 1 = untreated enzyme, 0 = blocked;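 active = activation factor of 2 or more for CYP2C9 at a 5 µM dose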;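 note: 0 = sulfaphenazole-blocked wells and 1 = vehicle-only wells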
CYP2C19 inhib: human CYP2C19 inhibition. CYP2C19 Supersomes, luciferin-H EGE luminescence, 30 min. inhibition, % at 5 µM. actives 21% (n = 96,000);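 active = CYP2C19 inhibition above a set limit at 5 µM in the primary screen, cut at about 50% in these data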;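 note: plate controls were negative control wells for no effect and 2.5 mM tranylcypromine positive control for full effect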
PostGolgi ctrl: growth of the yeast control strain, post-Golgi counter-screen; efflux-deficient yeast background strain, growth absorbance A615, 16 h; inhibition, % at 10 µM; actives 5% (n = 98,000)
* hit, by the source's call; x = no result shown. Cut-off read from the data, not from the text of the source, unless noted: active = inhibition above about 30%; inactive = the rest.

SMILES	CYP2C9 inhib	PostGolgi yeast	CYP2C19 activ	CYP2C9 act	CYP2C19 inhib	PostGolgi ctrl
Cc1ccc(S(=O)(=O)CC(=O)Nc2ccc(S(=O)(=O)Nc3onc(C)c3C)cc2)cc1	66.7*	18.8	1.1	0.3	-6.2	-8.1
O=C1c2oc3ccc(Cl)cc3c(=O)c2C(c2cccc(Br)c2)N1CCO (configuration not stated)	34.1	-1.8	0.5	0.7	50.0*	13.5
Cc1cc(C)nc(-n2nc(C)cc2NC(=O)CNC(C)c2ccccc2)n1 (configuration not stated)	43.0	8.3	0.5	0.6	47.9	34.0*
COc1cc(C(=O)N2CCC(n3cnc4cc(F)ccc43)CC2)cc(OC)c1OC	9.3	-1.5	0.9	0.9	12.5	1.4
CCCCOc1ccc(C(=O)NCc2ccccn2)cc1	10.8	-4.4	1	0.9	0.5	35.3*
CC(C)CCn1nnnc1C(c1ccc(F)cc1)N1CCC(C(N)=O)CC1 (configuration not stated)	28.0	2.4	1	0.7	-1.4	1.7
O=C(O)CC(=O)Nc1cc(Cl)ccc1O	15.0	16.4	1	0.8	-1.0	8.4
Cc1ccc2c(c1)c1c(n2CC(O)Cn2nc(C)c(Br)c2C)C(=O)CCC1 (configuration not stated)	7.3	-5.3	0.9	0.9	10.9	8.1
Cc1ccc(S(=O)(=O)N/N=C\c2ccc3c(c2)OCO3)cc1	74.8*	6.9	0.4	0.3	58.8*	-3.8
CC(=O)C1=C(O)C(=O)N(c2ccc(S(N)(=O)=O)cc2)C1c1ccc([N+](=O)[O-])cc1 (configuration not stated)	90.0*	-20.3	0.8	0.1	18.1	4.5
N#Cc1nc(-c2ccc(OCc3ccccc3)cc2)oc1NCc1cccnc1	22.4	0.0	0.9	0.8	10.0	12.2
CCn1c(SCC(N)=O)nnc1-c1ccc(S(=O)(=O)N2CCN(C)CC2)cc1	6.5	-0.3	0.9	0.9	8.9	7.3
COc1ccc2sc(N3C(=O)CC(Cc4cccc(C)c4)C3=O)nc2c1 (configuration not stated)	26.4	3.0	0.9	0.7	11.0	-4.6
CN(C)c1ccc(C(C(=O)NC(C)(C)C)N(C(=O)c2csnn2)C2CC2)cc1 (configuration not stated)	5.4	6.1	0.6	0.9	37.1	1.9
O=C(COc1cccc2ccccc12)NNC(=O)[C@@H]1CCCC[C@@H]1C(=O)O	-72.3	-5.7	0.7	1.7	33.1	8.4
C=CCOc1ccc(C2C(C(=O)c3ccco3)=C(O)C(=O)N2Cc2cccnc2)cc1 (configuration not stated)	38.8	-3.7	1	0.6	1.7	25.2
CCOc1ccc(NC(=O)CSC2=C(C#N)C(c3ccc4c(c3)OCO4)CC(=O)N2)cc1 (configuration not stated)	24.3	-1.1	0.8	0.8	16.9	-1.6
CCOC(=O)N1CCC(n2c(=S)[nH]c3ccccc3c2=O)CC1	81.1*	-9.3	0.9	0.2	13.9	7.2
C=CCn1c(SCc2ccc(F)cc2)nc2c1c(=O)[nH]c(=O)n2C	46.0	-4.0	0.4	0.5	57.5*	3.6
CCC(c1nnnn1CCOC)N(Cc1ccc(C)cc1)Cc1cc2cc(OC)ccc2[nH]c1=O (configuration not stated)	11.8	4.2	0.8	0.9	18.8	8.0
COc1cccc2cc(C(=O)N3CCc4ccccc4C3)c(=O)oc12	-97.3	3.6	0.7	2*	26.7	-3.3
CN(c1ccccc1)S(=O)(=O)c1ccc(NC(=O)c2ccc(-c3ccccc3)cc2)cc1	84.1*	0.6	0.4	0.2	62.3*	15.1
CCSc1nnc(NC(=O)c2cc(C)on2)s1	57.8*	1.4	1	0.4	0.9	32.8*
COCCOC(=O)c1c(C)oc2ccc(O)c(CN3CCC(C)CC3)c12	15.4	6.5	0.5	0.8	50.9*	11.7
C=CCN(C(=O)CNC(=O)c1ccco1)C(C(=O)NC1CCCCC1)c1ccc(F)cc1 (configuration not stated)	-5.1	12.4	0.9	1.1	6.2	8.0
SMILES	CYP2C9 inhib	PostGolgi yeast	CYP2C19 activ	CYP2C9 act	CYP2C19 inhib	PostGolgi ctrl
Cc1ccc(C(=O)N2CC3(C(C)C)CN(C(=O)c4ccc(C)cc4)CC(C(C)C)(C2)C3=O)cc1	6.5	0.8	0.9	0.9	11.4	8.5
CCn1ccc(C(=O)Nc2ccc(Cl)cn2)n1	39.3	-4.7	0.3	0.6	67.1*	5.0
Cc1ccc2[nH]c(=O)c(CN(Cc3ccco3)C(=O)c3ccncc3)cc2c1	96.0*	-1.3	0	0	99.8*	8.5
CCCN(CCC)C(C(=O)Nc1cccc(OC)c1)c1ccccc1 (configuration not stated)	88.8*	4.2	0.1	0.1	88.3*	27.0
CC(C)CCN(C)c1ccc(/C=N/n2cnnc2)cc1	95.4*	0.3	0	0	98.8*	18.1
CCOC(=O)/C(C#N)=C/c1ccc(OC)c(OC)c1	29.0	2.2	1	0.7	1.3	3.8
Cc1ccc(C)c(OCC(O)CN2C(C)CCCC2C)c1 (configuration not stated)	-13.5	-6.0	1	1.1	4.5	0.1
COc1ccc2c(c1)CCc1c(C(=O)NCCN3CCOCC3)noc1-2	1.7	1.7	1	1	4.0	3.9
CCOC(=O)c1c(C)n(C)c2ccc(OC)c(NC(=O)CN3CCN(C4CCCCC4)CC3)c12	8.3	0.3	1.2	0.9	-15.5	-16.0
CCCC(c1nnnn1Cc1ccc(OC)cc1)N1CCN(c2ccccc2OC)CC1 (configuration not stated)	48.2	-5.6	0.6	0.5	42.7	13.4
OC(CN(c1ccccc1)c1ccccc1)Cn1cnc2ccccc21 (configuration not stated)	97.6*	-0.9	0	0	95.7*	31.9*
CC(=O)c1cccc(-n2c(CCC(=O)O)ccc2-c2cccs2)c1	27.2	4.9	0.9	0.7	10.8	7.6
COc1cc2[nH]c(=O)c(C(=O)NCCCN3CCCCC3)c(O)c2cc1OC	28.4	5.3	0.5	0.7	52.4*	4.0
CCC(=O)Nc1ccc(S(=O)(=O)NCc2ccco2)cc1	-5.7	11.8	0.8	1.1	18.0	7.8
Cc1cccc2cc(CN(Cc3cccnc3)C(=O)c3ccncc3)c(=O)[nH]c12	60.7*	-2.2	0.3	0.4	73.3*	12.3
Cn1c(=O)oc2cc(S(=O)(=O)NC3CCN(Cc4ccccc4)CC3)ccc21	x	4.2	x	x	x	1.5
CCNC(=O)NC(=O)COC(=O)c1ccccc1SCC(=O)NC(=O)NCC	82.7*	3.2	0.4	0.2	56.0*	3.6
COC(=O)c1ccccc1OC(=O)c1ccc(Br)o1	16.4	1.8	0.2	0.8	75.5*	14.5
O=C1C(Cl)=C(NCC2CCCO2)C(=O)N1c1cccc(Cl)c1Cl (configuration not stated)	45.6	-2.8	0.2	0.5	81.7*	0.7
NC(=O)CNC(=O)[C@@H]1CC2(CC(c3cccc(Br)c3)=NO2)CN1C(=O)c1ccc(Br)cc1 (some centres not stated)	17.5	-9.9	0.8	0.8	18.5	-0.3

Screening data (PubChem BioAssay)
